# Laboratory results as given in PubChem BioAssay AID1159580 (chemical genetic matrix, 2015).
# “And” between values parts separate entries of the source, which are not always exact repeats. Equal entries are not always repeated. In all, about 5,500 compounds went through this assay and about 2,000 (36%) were called active. Inconclusive results (about 18%) are left out. The list shows a part of the results. Values without a mark were called inactive. Cut-off read from the data, not from the text of the source: active = normalized growth mostly below about 0.91 (no sharp cut-off); inconclusive = no clear call, values can overlap the other calls; inactive = mostly above about 0.92.
# Test: chemical genetic growth profiling, strain panel (AID 1159580);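 note: tested at 20 µM; growth read once vehicle control cultures reached saturation at 30 °C; 1 = growth at the plate median or of vehicle wells; lower values mean less growth of the strain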
# Settings: growth OD
# [1] = S. cerevisiae deletion strains, locus YBR229C, strain ROT2, stronger effect = lower value
# [2] = S. cerevisiae deletion strains, locus YDL101C, strain DUN1, stronger effect = lower value
# [3] = S. cerevisiae deletion strains, locus YDR150W, strain NUM1, stronger effect = lower value
# [4] = S. cerevisiae deletion strains, locus YEL061C, strain CIN8, stronger effect = lower value
# [5] = S. cerevisiae deletion strains, locus YGR078C, strain PAC10, stronger effect = lower value
# [6] = S. cerevisiae deletion strains, locus YHR030C, strain SLT2, stronger effect = lower value
# [7] = S. cerevisiae deletion strains, locus YJR043C, strain POL32, stronger effect = lower value
# [8] = S. cerevisiae deletion strains, locus YJR075W, strain HOC1, stronger effect = lower value
# [9] = S. cerevisiae deletion strains, locus YLR039C, strain RIC1, stronger effect = lower value
# [10] = S. cerevisiae deletion strains, locus YLR262C, strain YPT6, stronger effect = lower value
# [11] = S. cerevisiae deletion strains, locus YMR307W, strain GAS1, stronger effect = lower value
# [12] = S. cerevisiae deletion strains, locus YNL153C, strain GIM3, stronger effect = lower value
# [13] = S. cerevisiae deletion strains, locus YPL055C, strain LGE1, stronger effect = lower value
# [14] = S. cerevisiae deletion strains, locus YPL241C, strain CIN2, stronger effect = lower value
# [15] = S. cerevisiae strains, strain wild type, stronger effect = lower value
# [16] = S. cerevisiae deletion strains, locus YAL013W, strain DEP1, stronger effect = lower value
# [17] = S. cerevisiae deletion strains, locus YCL061C, strain MRC1, stronger effect = lower value
# [18] = S. cerevisiae deletion strains, locus YDL134C, strain PPH21, stronger effect = lower value
# [19] = S. cerevisiae deletion strains, locus YHR087W, strain rtc3, stronger effect = lower value
# [20] = S. cerevisiae deletion strains, locus YJL187C, strain SWE1, stronger effect = lower value
# [21] = S. cerevisiae deletion strains, locus YLR058C, strain SHM2 (second series), stronger effect = lower value
# [22] = S. cerevisiae deletion strains, locus YLR085C, strain ARP6, stronger effect = lower value
# [23] = S. cerevisiae deletion strains, locus YML094W, strain GIM5, stronger effect = lower value
# [24] = S. cerevisiae deletion strains, locus YMR219W, strain ESC1, stronger effect = lower value
# [25] = S. cerevisiae deletion strains, locus YMR263W, strain SAP30, stronger effect = lower value
# [26] = S. cerevisiae deletion strains, locus YNL298W, strain CLA4 (second series), stronger effect = lower value
# [27] = S. cerevisiae deletion strains, locus YNL322C, strain KRE1, stronger effect = lower value
# [28] = S. cerevisiae deletion strains, locus YNR030W, strain Alg12, stronger effect = lower value
# [29] = S. cerevisiae deletion strains, locus YPR135W, strain CTF4, stronger effect = lower value
compound,measurement,setting,value
O=c1ccn([C@@H]2O[C@H](COP(=O)(O)OP(=O)(O)OP(=O)(O)O)[C@@H](O)[C@H]2O)c(=O)[nH]1,normalized growth,"S. cerevisiae deletion strains, locus YBR021W, strain FUR4, stronger effect = lower value",1.06
same,normalized growth,[1],1.02
same,normalized growth,"S. cerevisiae deletion strains, locus YCL029C, strain bik1, stronger effect = lower value",0.999
same,normalized growth,"S. cerevisiae deletion strains, locus YDL035C, strain GPR1, stronger effect = lower value",1.02
same,normalized growth,"S. cerevisiae deletion strains, locus YDL074C, strain BRE1, stronger effect = lower value",1.04
same,normalized growth,[2],1.02
same,normalized growth,"S. cerevisiae deletion strains, locus YDL185W, strain tfp1, stronger effect = lower value",0.974
same,normalized growth,"S. cerevisiae deletion strains, locus YDL192W, strain arf1, stronger effect = lower value",0.991
same,normalized growth,"S. cerevisiae deletion strains, locus YDR101C, strain arx1, stronger effect = lower value",1.03
same,normalized growth,[3],1.02
same,normalized growth,"S. cerevisiae deletion strains, locus YDR162C, strain NBP2, stronger effect = lower value",1.01
same,normalized growth,"S. cerevisiae deletion strains, locus YDR318W, strain mcm21, stronger effect = lower value",1
same,normalized growth,"S. cerevisiae deletion strains, locus YDR388W, stronger effect = lower value",0.988
same,normalized growth,"S. cerevisiae deletion strains, locus YDR502C, strain sam2, stronger effect = lower value",0.993
same,normalized growth,[4],1.01
same,normalized growth,"S. cerevisiae deletion strains, locus YER110C, stronger effect = lower value",0.954
same,normalized growth,"S. cerevisiae deletion strains, locus YER155C, strain BEM2, stronger effect = lower value",1.02
same,normalized growth,"S. cerevisiae deletion strains, locus YER167W, strain BCK2, stronger effect = lower value",1.02
same,normalized growth,"S. cerevisiae deletion strains, locus YGL078C, strain dbp3, stronger effect = lower value",0.984
same,normalized growth,"S. cerevisiae deletion strains, locus YGL086W, strain mad1, stronger effect = lower value",0.996
same,normalized growth,"S. cerevisiae deletion strains, locus YGL248W, strain PDE1, stronger effect = lower value",1.02
same,normalized growth,[5],1.02
same,normalized growth,"S. cerevisiae deletion strains, locus YGR135W, strain pre9, stronger effect = lower value",0.946
same,normalized growth,"S. cerevisiae deletion strains, locus YGR252W, strain gcn5, stronger effect = lower value",0.975
same,normalized growth,[6],1.01 and 1.04
same,normalized growth,"S. cerevisiae deletion strains, locus YHR079C, strain IRE1 (second series), stronger effect = lower value",1
same,normalized growth,"S. cerevisiae deletion strains, locus YHR079C, strain IRE1, stronger effect = lower value",1.04
same,normalized growth,"S. cerevisiae deletion strains, locus YHR094C, strain hxt1, stronger effect = lower value",0.996
same,normalized growth,"S. cerevisiae deletion strains, locus YHR129C, strain ARP1, stronger effect = lower value",1.02
same,normalized growth,"S. cerevisiae deletion strains, locus YHR200W, strain rpn10, stronger effect = lower value",1
same,normalized growth,"S. cerevisiae deletion strains, locus YIL066C, strain RNR3, stronger effect = lower value",1.03
same,normalized growth,"S. cerevisiae deletion strains, locus YIL073C, strain SPO22, stronger effect = lower value",0.962
same,normalized growth,"S. cerevisiae deletion strains, locus YIL125W, strain kgd1, stronger effect = lower value",1.01
same,normalized growth,"S. cerevisiae deletion strains, locus YIR030C, strain dcg1, stronger effect = lower value",0.996
same,normalized growth,"S. cerevisiae deletion strains, locus YJL095W, strain BCK1, stronger effect = lower value",1.04
same,normalized growth,"S. cerevisiae deletion strains, locus YJL134W, strain LCB3, stronger effect = lower value",1.01
same,normalized growth,"S. cerevisiae deletion strains, locus YJL168C, strain set2, stronger effect = lower value",0.98
same,normalized growth,"S. cerevisiae deletion strains, locus YJL187C, strain SWE1 (second series), stronger effect = lower value",1.03
same,normalized growth,[7],1.04
same,normalized growth,"S. cerevisiae deletion strains, locus YJR066W, strain TOR1, stronger effect = lower value",1.01
same,normalized growth,[8],1
same,normalized growth,"S. cerevisiae deletion strains, locus YKL009W, strain mrt4, stronger effect = lower value",0.979
same,normalized growth,"S. cerevisiae deletion strains, locus YKL068W, stronger effect = lower value",1.02
same,normalized growth,"S. cerevisiae deletion strains, locus YKL085W, strain MDH1 (second series), stronger effect = lower value",1.01
same,normalized growth,"S. cerevisiae deletion strains, locus YKL085W, strain MDH1, stronger effect = lower value",1.01
same,normalized growth,"S. cerevisiae deletion strains, locus YKR001C, strain vps1, stronger effect = lower value",0.99
same,normalized growth,[9],1.04
same,normalized growth,"S. cerevisiae deletion strains, locus YLR058C, strain SHM2, stronger effect = lower value",1.01
same,normalized growth,"S. cerevisiae deletion strains, locus YLR102C, strain apc9, stronger effect = lower value",1
same,normalized growth,"S. cerevisiae deletion strains, locus YLR113W, strain HOG1, stronger effect = lower value",1.05
same,normalized growth,[10],1.03
same,normalized growth,"S. cerevisiae deletion strains, locus YLR268W, strain sec22, stronger effect = lower value",0.988
same,normalized growth,"S. cerevisiae deletion strains, locus YLR330W, strain CHS5, stronger effect = lower value",1.01
same,normalized growth,"S. cerevisiae deletion strains, locus YLR342W, strain FKS1 (second series), stronger effect = lower value",1.03
same,normalized growth,"S. cerevisiae deletion strains, locus YLR371W, strain rom2, stronger effect = lower value",0.998
same,normalized growth,"S. cerevisiae deletion strains, locus YLR418C, strain cdc73, stronger effect = lower value",0.976
same,normalized growth,"S. cerevisiae deletion strains, locus YML016C, strain PPZ1, stronger effect = lower value",1.01
same,normalized growth,"S. cerevisiae deletion strains, locus YML032C, strain rad52, stronger effect = lower value",0.972
same,normalized growth,"S. cerevisiae deletion strains, locus YML124C, strain tub3, stronger effect = lower value",0.995
same,normalized growth,"S. cerevisiae deletion strains, locus YMR078C, strain ctf18, stronger effect = lower value",1
same,normalized growth,"S. cerevisiae deletion strains, locus YMR223W, strain ubp8, stronger effect = lower value",0.977
same,normalized growth,[11],0.976
same,normalized growth,"S. cerevisiae deletion strains, locus YNL067W, strain RPL9B, stronger effect = lower value",1.04
same,normalized growth,[12],1.04
same,normalized growth,"S. cerevisiae deletion strains, locus YNL183C, strain NPR1, stronger effect = lower value",1.04
same,normalized growth,"S. cerevisiae deletion strains, locus YNL233W, strain BNI4, stronger effect = lower value",1.04
same,normalized growth,"S. cerevisiae deletion strains, locus YNL250W, strain rad50, stronger effect = lower value",0.989
same,normalized growth,"S. cerevisiae deletion strains, locus YNL271C, strain bni1, stronger effect = lower value",0.998
same,normalized growth,"S. cerevisiae deletion strains, locus YNL298W, strain CLA4, stronger effect = lower value",0.98
same,normalized growth,"S. cerevisiae deletion strains, locus YNL307C, strain MCK1, stronger effect = lower value",0.994
same,normalized growth,"S. cerevisiae deletion strains, locus YNR052C, strain pop2, stronger effect = lower value",0.995
same,normalized growth,"S. cerevisiae deletion strains, locus YOL012C, strain htz1",0.439
same,normalized growth,"S. cerevisiae deletion strains, locus YOL147C, strain pex11, stronger effect = lower value",0.99
same,normalized growth,"S. cerevisiae deletion strains, locus YOR061W, strain CKA2, stronger effect = lower value",1.01
same,normalized growth,"S. cerevisiae deletion strains, locus YOR069W, strain VPS5, stronger effect = lower value",1.01
same,normalized growth,"S. cerevisiae deletion strains, locus YOR136W, strain idh2, stronger effect = lower value",0.997
same,normalized growth,"S. cerevisiae deletion strains, locus YOR144C, strain elg1, stronger effect = lower value",0.992
same,normalized growth,"S. cerevisiae deletion strains, locus YOR184W, strain ser1, stronger effect = lower value",0.965
same,normalized growth,"S. cerevisiae deletion strains, locus YOR231W, strain MKK1, stronger effect = lower value",1.07
same,normalized growth,"S. cerevisiae deletion strains, locus YOR316C, strain cot1, stronger effect = lower value",1
same,normalized growth,[13],1.04
same,normalized growth,[14],0.998
same,normalized growth,"S. cerevisiae deletion strains, locus YPL256C, strain CLN2, stronger effect = lower value",1.03
same,normalized growth,"S. cerevisiae deletion strains, locus YPR119W, strain clb2, stronger effect = lower value",1
same,normalized growth,"S. cerevisiae deletion strains, locus YPR141C, strain kar3, stronger effect = lower value",1.01
same,normalized growth,"S. cerevisiae deletion strains, locus YPR163C, strain tif3, stronger effect = lower value",1.02
same,normalized growth,"S. cerevisiae deletion strains, locus YPR167C, strain met16, stronger effect = lower value",1
same,normalized growth,"S. cerevisiae deletion strains, strain wtn01, stronger effect = lower value",0.977
same,normalized growth,[15],1.01
Cc1onc(-c2ccccc2Cl)c1C(=O)Nc1ccc(S(=O)(=O)Nc2nccs2)cc1,normalized growth,[16],1.01
same,normalized growth,[1],1.01
same,normalized growth,[17],0.985
same,normalized growth,[2],0.977
same,normalized growth,[18],0.976
same,normalized growth,[3],0.972
same,normalized growth,[4],1.01
same,normalized growth,[5],1.01
same,normalized growth,[6],0.982
same,normalized growth,[19],0.968
same,normalized growth,[20],1
same,normalized growth,[7],0.966
same,normalized growth,[8],1
same,normalized growth,"S. cerevisiae deletion strains, locus YKL190W, strain CNB1, stronger effect = lower value",0.989
same,normalized growth,[9],0.975
same,normalized growth,[21],0.982
same,normalized growth,[22],1.05
same,normalized growth,[10],0.97
same,normalized growth,[23],1.03
same,normalized growth,[24],0.999
same,normalized growth,[25],1
same,normalized growth,[12],0.98
same,normalized growth,[26],0.949
same,normalized growth,[27],0.995
same,normalized growth,[28],0.996
same,normalized growth,"S. cerevisiae deletion strains, locus YOL006C, strain TOP1, stronger effect = lower value",0.926
same,normalized growth,[13],1.05
same,normalized growth,[14],1.01
same,normalized growth,[29],0.932
same,normalized growth,[15],0.968
Cc1onc(-c2ccccc2Cl)c1C(=O)Nc1ccc2c(c1)OCO2,normalized growth,[16],0.993
same,normalized growth,[1],1.02
same,normalized growth,[2],1
same,normalized growth,[18],0.985
same,normalized growth,[3],0.935
same,normalized growth,[4],1.01
same,normalized growth,[5],1
same,normalized growth,"S. cerevisiae deletion strains, locus YGR229C, strain SMI1, stronger effect = lower value",0.997
same,normalized growth,[6],1.08
same,normalized growth,[19],1.01
same,normalized growth,[20],1.01
same,normalized growth,[7],1.03
same,normalized growth,[8],1.01
same,normalized growth,[9],0.971
same,normalized growth,[21],1.02
same,normalized growth,[22],0.997
same,normalized growth,[10],0.99
same,normalized growth,[23],1.02
same,normalized growth,[24],1
same,normalized growth,[25],0.919
same,normalized growth,[11],1.01
same,normalized growth,[12],1
same,normalized growth,[26],1.04
same,normalized growth,[27],0.995
same,normalized growth,[28],1.03
same,normalized growth,[13],0.888
same,normalized growth,[14],1.01
same,normalized growth,[29],1.14
CSc1nc2ccc(NC(=O)c3c(-c4ccccc4)noc3C)cc2s1,normalized growth,[16],0.971
same,normalized growth,[1],1.01
same,normalized growth,[17],0.99
same,normalized growth,[2],1.01
same,normalized growth,[18],1
same,normalized growth,[3],0.896
same,normalized growth,[4],1
same,normalized growth,[5],0.984
same,normalized growth,[6],0.897
same,normalized growth,[19],1
same,normalized growth,[20],1
same,normalized growth,[7],0.999
same,normalized growth,[8],1
same,normalized growth,[9],0.888
same,normalized growth,[21],0.996
same,normalized growth,[22],0.85
same,normalized growth,[10],0.787 (active)
same,normalized growth,[23],0.974
same,normalized growth,[24],1
same,normalized growth,[25],0.945
same,normalized growth,[11],0.961
same,normalized growth,"S. cerevisiae deletion strains, locus YNL128W, strain TEP1, stronger effect = lower value",1
same,normalized growth,[12],1.01
same,normalized growth,[26],1
same,normalized growth,[27],0.998
same,normalized growth,[28],1
same,normalized growth,[13],0.926
same,normalized growth,[14],1
same,normalized growth,[29],0.921
same,normalized growth,[15],1.01
